What was measured:
Conditions in all cases: concentration: 1 μM, replicates: in singlicate; n = 1
[1] = test system: PRKD3
[2] = test system: PRKG1
[3] = test system: PRKG2
[4] = test system: T1, PRKR
T1 construct: gene EIF2AK2

[5] = test system: PRKX
[6] = test system: PRP4
[7] = test system: T2, PYK2
T2 construct: gene PTK2B

[8] = test system: QSK
[9] = test system: RAF1
[10] = test system: RET
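Further: KINOMEscan kinase panel screen.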

CCOc1nccc(-c2c(-c3ccc(F)cc3)ncn2C2CCNCC2)n1 [SB-249175]
%Inh [1]: 19% | %Inh [2]: 0% | %Inh [3]: 12% | %Inh [4]: 16% | %Inh [5]: 0% | %Inh [6]: 0% | %Inh [7]: 16% | %Inh [8]: 20% | %Inh [9]: 19% | %Inh [10]: 32%

O=C(Nc1n[nH]c2nc(-c3ccccc3O)ccc12)C1CC1 [SB-711880]
%Inh [1]: 0% | %Inh [2]: 0% | %Inh [3]: 28% | %Inh [4]: 10% | %Inh [5]: 1% | %Inh [6]: 0% | %Inh [7]: 4% | %Inh [8]: 33% | %Inh [9]: 0% | %Inh [10]: 0%

Cc1cc(-c2ccnc(Nc3cccc(C#N)c3)n2)cc(C)c1O [GSK1440913]
%Inh [1]: 0% | %Inh [2]: 0% | %Inh [3]: 0% | %Inh [4]: 52% | %Inh [5]: 0% | %Inh [6]: 92.8% | %Inh [7]: 27% | %Inh [8]: 23% | %Inh [9]: 13% | %Inh [10]: 0%

O=C(Nc1c(F)cccc1F)c1cc(C(=O)c2ccccc2F)c[nH]1 [GSK1326180]
%Inh [1]: 0% | %Inh [2]: 0% | %Inh [3]: 0% | %Inh [4]: 0% | %Inh [5]: 3% | %Inh [6]: 0% | %Inh [7]: 6% | %Inh [8]: 4% | %Inh [9]: 6% | %Inh [10]: 4%

Cc1ccc(O)cc1Nc1ccnc2cc(-c3ccc(CN4CCCCC4)o3)ccc12 [GW557777]
%Inh [1]: 95.1% | %Inh [2]: 0% | %Inh [3]: 0% | %Inh [4]: 1% | %Inh [5]: 0% | %Inh [6]: 0% | %Inh [7]: 5% | %Inh [8]: 41% | %Inh [9]: 7% | %Inh [10]: 100%

CN(c1ccc(F)c(NC(=O)c2cccc(OC(C)(C)C#N)c2Cl)c1)c1ccc2nc(NC(=O)C3CC3)sc2n1
%Inh [1]: 0% | %Inh [2]: 0% | %Inh [3]: 3% | %Inh [4]: 0% | %Inh [5]: 1% | %Inh [6]: 18% | %Inh [7]: 3% | %Inh [8]: 0% | %Inh [9]: 96.1% | %Inh [10]: 100%

Fc1cc(Cl)ccc1Nc1ccnc2cc(-c3ccc(CN4CCSCC4)o3)ccc12 [GW560106]
%Inh [1]: 0% | %Inh [2]: 27% | %Inh [3]: 66% | %Inh [4]: 3% | %Inh [5]: 1% | %Inh [6]: 29% | %Inh [7]: 0% | %Inh [8]: 63% | %Inh [9]: 12% | %Inh [10]: 98.3%

CN(c1ccc(NC(=O)N2CCN(CCCN3CCOCC3)CC2)cc1)c1ccnc(Nc2ccc(CS(C)(=O)=O)cc2)n1.Cl [GW830899]
%Inh [1]: 0% | %Inh [2]: 0% | %Inh [3]: 100% | %Inh [4]: 0% | %Inh [5]: 63% | %Inh [6]: 0% | %Inh [7]: 16% | %Inh [8]: 0% | %Inh [9]: 28% | %Inh [10]: 6%

CS(=O)(=O)c1cccc(CNc2nc(Nc3ccc4c(c3)CCC(=O)N4)ncc2C(F)(F)F)c1
%Inh [1]: 4% | %Inh [2]: 0% | %Inh [3]: 0% | %Inh [4]: 0% | %Inh [5]: 0% | %Inh [6]: 30% | %Inh [7]: 26% | %Inh [8]: 0% | %Inh [9]: 0% | %Inh [10]: 90.1%

Nc1cccc(-c2ccc3c(N)n[nH]c3c2)c1 [GSK2193613]
%Inh [1]: 0% | %Inh [2]: 20% | %Inh [3]: 19% | %Inh [4]: 0% | %Inh [5]: 7% | %Inh [6]: 19% | %Inh [7]: 5% | %Inh [8]: 0% | %Inh [9]: 0% | %Inh [10]: 5%

Cc1ccc(NC(=O)c2ccc(Cl)c(Cl)c2)cc1-c1ccc(C(=O)Nc2ccncc2)cc1 [GSK1398460]
%Inh [1]: 23% | %Inh [2]: 13% | %Inh [3]: 0% | %Inh [4]: 7% | %Inh [5]: 17% | %Inh [6]: 0% | %Inh [7]: 13% | %Inh [8]: 0% | %Inh [9]: 78% | %Inh [10]: 38%

CC(C)NCC(Cc1ccccc1)NC(=O)c1cc(Br)c(-c2ccnc3[nH]ccc23)s1.Cl.Cl (stereo not drawn) [GSK1383281]
%Inh [1]: 81% | %Inh [2]: 98.8% | %Inh [3]: 98.8% | %Inh [4]: 16% | %Inh [5]: 96.5% | %Inh [6]: 24% | %Inh [7]: 17% | %Inh [8]: 5% | %Inh [9]: 0% | %Inh [10]: 66%

COc1cccc(-c2nc(-c3ccccc3)[nH]c2-c2ccncc2)c1 [SB-610250]
%Inh [1]: 11% | %Inh [2]: 0% | %Inh [3]: 0% | %Inh [4]: 0% | %Inh [5]: 0% | %Inh [6]: 70% | %Inh [7]: 0% | %Inh [8]: 8% | %Inh [9]: 34% | %Inh [10]: 25%

CSc1ccc(NC2=C(c3ccc(Cl)cc3)C(=O)NC2=O)cc1 [SB-317658]
%Inh [1]: 0% | %Inh [2]: 6% | %Inh [3]: 0% | %Inh [4]: 0% | %Inh [5]: 0% | %Inh [6]: 0% | %Inh [7]: 0% | %Inh [8]: 0% | %Inh [9]: 13% | %Inh [10]: 7%

O=C(Nc1n[nH]c2nc(-c3ccccc3)ccc12)C1CC1 [SB-708999]
%Inh [1]: 0% | %Inh [2]: 1% | %Inh [3]: 0% | %Inh [4]: 0% | %Inh [5]: 5% | %Inh [6]: 7% | %Inh [7]: 0% | %Inh [8]: 0% | %Inh [9]: 23% | %Inh [10]: 32%

— article PMC5540273 (PLoS ONE, 2017)
